About 83,000 compounds went through this panel and 20% of them were active in at least one assay; those are over-represented in the sample as a whole.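 Cell lines were cultured in 96-well plates, exposed to a single compound concentration, and assessed for percent growth 48 hours later.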 Unmarked numbers belong to inactive results. Activity calls are given as the source filed them. How the source made its calls: active means growth percent below 10; inactive means the rest.

The test system of the assay is HL-60(TB) leukemia. Put plainly: NCI-60 one-dose screen, 48 h (100 = growth as untreated, 0 = no growth, -100 = all killed). The settings on record: 10 µM unless noted.
Regarding `COc1ccc(OCC(=O)OC(C)C)cc1`, the growth is 90%.

Consider `CCCCCCCCCCCCCCCC(=O)O[C@@H]1[C@@H](O)[C@@H](O)C([C@H](NC(=O)[C@@H]2C[C@@H](CCC)CN2C)[C@H](C)Cl)O[C@@H]1SC` (stereo not given in full), for which the growth is 98.6%.

With `Oc1[nH]c2ccc(Cl)cc2c1/C=c1/ccc2c(c1)N=C(c1cccs1)N=2`, the growth was 98.4%.

Turning to `CCN1CCC[C@H]1c1cc(O)c2c(c1OC)C[C@H]1C[C@H]3[C@H](N)C(=O)C(C(N)=O)=C(O)[C@@]3(O)C(=O)C1=C2O`, the growth was -49.2% (active).

On to `CCC1N=C(N)N=C(N)N1c1ccc(Cl)cc1` (stereo not given), for which the growth is 75.4%.

As for `COC(=O)/C=C1\SC(=Nc2cccc(Cl)c2)N(CCc2c[nH]c3ccccc23)C1=O`, the growth is -37.1% (active).

Take `COC(=O)[C@@]12CC[C@@H](C)[C@]3(C[C@@H](c4ccoc4)OC3=O)[C@H]1CC[C@@H]1O[C@@]12C`: the growth is 104%.

As for `COc1ccc(-c2csc(NC(=O)CSc3nc(C)cc(=O)[nH]3)n2)cc1`, the growth was 106%.

`O=[N+]([O-])CC(c1ccccc1F)c1c[nH]c2ccccc12` (stereo not given): the growth was 51.1%.

Take `C#C[C@@]1(O)[C@@H](CO)O[C@@H](n2cc(Cl)c3c(N)ccnc32)[C@@H]1O`: the growth was -2.37% (active).

For the compound `CCCCCCC(C(=O)OCC)(C(=O)OCC)C1CCCCCC1`, the growth is 106%.

With `CCCCC1Nc2nc(SC)n(C)c(=O)c2CN(Cc2ccccc2)C1=O` (stereo not given), the growth was 111%.

Consider `CCSc1cnnc2ccccc12`, for which the growth is 91.5%.

In the case of `COc1cccc2c1C(=O)c1c(O)c3c(c(O)c1C2=O)C[C@@](O)(C(C)=O)C[C@@H]3OC1CC(N)C(O)C(C)O1` (stereo not given in full), the growth was -63.3% (active).

Regarding `CCOC(=O)c1ccc(C(C)(C)C)cc1`, the growth was 90.4%.

On to `CCOC(=O)c1c(NC(=O)CSc2n[nH]c3nc4ccccc4n23)sc(CC)c1C`, for which the growth is 97.9%.

As to `COc1cccc2c1O/C(=C\c1c([N+](=O)[O-])ncn1C)C2=O`, the growth was 95.8%.

`Cc1cc(C)cc(Nc2nccc(-c3c(-c4ccc(F)cc4)ncn3C3CCNCC3)n2)c1`: the growth is -58.9% (active).

On to `CC1(C)N=C(N)N=C(N)N1c1ccc(CCCCc2ccccc2)c(Cl)c1`, for which the growth was -25.5% (active).

As to `Oc1ccc(O)c(-c2ccccc2)c1`, the growth was 35.4%.

With `COc1cc2cc(Oc3ccc(NC(=O)c4cc(C(F)(F)F)cc(C(F)(F)F)c4)cc3)c(C)nc2cc1OC`, the growth was 50.4%.

In the case of `O=c1[nH]c(=O)n(C2CC(O)C(CO)O2)cc1C(F)(F)F` (stereo not given), the growth was -22.2% (active).

With `CCN(CC)CCn1c2ccc(OC)cc2c2sc3cc(OC)ccc3c(=O)c21`, the growth is 7.58% (active).

With `O=C(Nc1ccncc1)C(=O)c1cn(S(=O)(=O)c2ccc(F)cc2)c2ccccc12`, the growth is 0.498% (active).

Turning to `Nc1ccccc1C#Cc1ccccc1C#Cc1ccc(OCCCCCCOc2ccc(C#Cc3ccccc3C#Cc3ccccc3N)cc2)cc1`, the growth was 110%.

For `COc1ccc(-c2ccc(-c3ccc(C(=N)N)s3)s2)cc1Cl`, the growth was -41.8% (active).

Take `O=C1C=CC2(NN=C(c3ccccc3)N2c2ccc(Cl)cc2)c2cccc(O)c21` (stereo not given): the growth is 23.5%.

With `C[C@@H](c1ccc2c(c1)[nH]c1ccc(Cl)cc12)c1nc2ccc(Cl)cc2[nH]1`, the growth was 0.0537% (active).

Consider `N#Cc1ccccc1-c1ccc(Cn2c(-c3cscn3)nc3c(Cl)cccc32)cc1`, for which the growth is 85.8%.

In the case of `O=c1oc2ccc(I)cc2c(=O)n1-c1ccc(F)cc1F`, the growth is -4.05% (active).

With `Cc1cc(NCc2cc(Nc3ccnc4cc(Cl)ccc34)ccc2F)nc(Cl)n1`, the growth is 22.9%.

Take `COC(=O)c1ccc(NC(=O)CCl)cc1`: the growth was 81.6%.

Consider `Cc1ccc2c(c1)sc1nc(-c3c[nH]c4ccccc34)c(Nc3ccccc3)n12`, for which the growth is 97%.

In the case of `CCCCCCCC(=O)SCC/C=C/[C@@H]1CC(=O)NCc2cc(ccn2)C2=N[C@@](C)(CS2)C(=O)N[C@@H](C(C)C)C(=O)O1`, the growth was 22.6%.

On to `Fc1ccc(CNc2c3ccccc3nc3ccccc23)cc1`, for which the growth is 21.3%.

As for `Clc1ccc(-c2nc(NCCc3ccccc3)nc3c(NCCc4ccccc4)cnn23)cc1`, the growth is 88.8%.

Consider `CC(=O)Nc1ccc(C(=O)c2ccc(S(=O)(=O)Nc3ccccc3)cc2)cc1`, for which the growth is 102%.

For `Cc1ccc(-c2nc(/C=N/Nc3cc(C)nc4ccc(Cl)cc34)c(C)o2)cc1`, the growth was -19.6% (active).

Regarding `O=C(/C=C/c1c[nH]c2ccccc12)c1ccc(O)c(CN2CCN(c3ccc(F)cc3)CC2)c1`, the growth is 97%.

For the compound `COc1ccc(-c2cc3c4c(nc5ccccc5c4c2)CC(c2cc(OC)c(OC)c(OC)c2)O3)cc1` (stereo not given), the growth was 106%.

(Values after PubChem BioAssay (NCI).)
